Laboratory results from PubChem BioAssay.
The source made the active and inactive calls.

Assays:
[1] = binders of probe aFSTL3 on microarray, primary screen, stem cell growth factor project, biochemical, small-molecule microarray, fluorescence 635/667 (AID 1064); conditions: higher = more signal;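 further: measures binding of the biotinylated anti-FSTL3 antibody to printed compounds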
[2] = binders from COS7 lysate, DM2A8 probe, primary screen, torsin A project, cell lysate, small-molecule microarray, fluorescence 635/667 (AID 1065); conditions: higher = more signal, COS7 lysate expressing mutant human TOR1A
[3] = binders of probe aFGF2 on microarray, primary screen, stem cell growth factor project, biochemical, small-molecule microarray, fluorescence 635/667 (AID 1067); conditions: higher = more signal;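 further: measures binding of biotinylated aFGF2 protein to printed compounds on slides; z-score merges feature fluorescence and signal-to-noise across triplicate slides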
[4] = binders of probe aFGF10 on microarray, primary screen, stem cell growth factor project, biochemical, small-molecule microarray, fluorescence 635/667 (AID 1071); conditions: higher = more signal;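 further: score merges 667 nm spot intensity and signal to noise from triplicate slides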
[5] = biological target: Neurogenic locus notch homolog protein 2 (Homo sapiens) (UniProt Q04721); assay: Notch2 binders on small-molecule microarrays, primary screen, biochemical, small-molecule microarray, 635 nm fluorescence, stem cell growth factors (AID 1073); conditions: Notch2 binding, higher = more signal
[6] = biological target: Pro-neuregulin-1, membrane-bound isoform (Homo sapiens) (UniProt Q02297); assay: NRG1 binders on small-molecule microarrays, primary screen, psychiatric disease protein project, biochemical, small-molecule microarray, fluorescence 635/667 (AID 1075); conditions: NRG1 binding, 635 nm fluorescence, higher = more signal;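 further: score combines 667 nm spot fluorescence with signal to noise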
[7] = system: Neuregulin-1 EGF-like domain; assay: binders of neuregulin-1 EGF-like domain, primary screen, biochemical, small-molecule microarray, 635 nm fluorescence (AID 1081); conditions: small-molecule microarray binding, higher = more signal;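 further: binding of the protein to compounds printed on small-molecule microarray slides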
[8] = FRG1 promoter luciferase signal modulators, primary screen, FRG1 inhibition for FSHD, cell-based, C2C12 myotubes, firefly/Renilla luciferase, luminescence (AID 1084); conditions: higher = more signal, called active from +8 up or from −8 down
[9] = binders of probe aFST on microarray, primary screen, stem cell growth factor project, biochemical, small-molecule microarray, fluorescence 635/667 (AID 1086); conditions: higher = more signal;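 further: score merges 667 nm fluorescence with signal-to-noise of each printed compound spot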
[10] = binders of probe aHhip on microarray, primary screen, stem cell growth factor project, biochemical, small-molecule microarray, fluorescence 635/667 (AID 1087); conditions: higher = more signal;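 further: score merges spot fluorescence at 667nm with spot signal to noise ratio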
[11] = system: PRMT1 (protein arginine N-methyltransferase 1); assay: PRMT1 binders on small-molecule microarrays, primary screen, biochemical, small-molecule microarray, 635 nm fluorescence (AID 1088); conditions: small-molecule microarray binding, higher = more signal;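 further: binding of Prmt1 protein to compounds spotted on small-molecule microarray slides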
[12] = yeast growth modulation, basal conditions, primary screen, YJM789 clinical isolate, OD600, 24 h (AID 1089);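 further: growth of clinical yeast isolate S. cerevisiae YJM 789 seeded 1000 cells per well; test concentration not given here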; conditions: S. cerevisiae YJM789 growth, higher = more signal, called active from +8 up or from −8 down
[13] = fission yeast growth modulation, primary screen, strain 972, OD600, 24 h, no modulator (AID 1090);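 further: basal condition with compound alone and no growth modifier present; test concentration not given here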; conditions: S. pombe 972 growth, higher = more signal, called active from +8 up or from −8 down
[14] = S. cerevisiae growth modulation with rapamycin, primary screen, strain BY4716, OD600, 96 h (AID 1091); conditions: higher = more signal, called active from +8 up or from −8 down; further: test concentration not given here
[15] = biological target: Torsin-1A-interacting protein 2 (Homo sapiens) (UniProt Q8NFQ8); assay: LULL1 binders on small-molecule microarray, primary screen, cell lysate, human LULL1 lysate, 635/667 nm fluorescence (AID 1092); conditions: hLULL1 lysate binding, 635 nm fluorescence, higher = more signal;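 further: probe is lysate of COS7 cells overexpressing human LULL1; score merges per-feature 667 nm fluorescence with signal-to-noise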
[16] = E. coli growth modulation, two-sided OD650, primary screen, E. coli filamentation project, strain DRC41, 24 h (AID 1093); conditions: OD650, 24 h, higher = more signal, called active from +8 up or from −8 down;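 further: MC1000 strain lacking acrAB efflux and sulA so SOS filamentation is blocked; test concentration not given here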
[17] = small-molecule microarray binders of probe aLefty2, primary screen, biochemical, biotinylated probe, 635/667 nm fluorescence (AID 1094); conditions: higher = more signal;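 further: score merges spot fluorescence near 667 nm with spot signal-to-noise ratio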
[18] = system: Noggin (protein binding on small-molecule microarray); assay: Noggin binders on small-molecule microarray, primary screen, biochemical, 635/667 nm fluorescence (AID 1095); conditions: 635 nm fluorescence, higher = more signal;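 further: score merges 667 nm feature fluorescence with signal to noise over triplicate slides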
[19] = biological target: Neurogenic locus notch homolog protein 3 (Homo sapiens) (UniProt Q9UM47); assay: NOTCH3 binders on small-molecule microarray, primary screen, biochemical, 635/667 nm fluorescence (AID 1096); conditions: NOTCH3 binding, 635 nm fluorescence, higher = more signal
[20] = small-molecule microarray binders of probe aEGFR, primary screen, biochemical, biotinylated probe, 635/667 nm fluorescence (AID 1097); conditions: higher = more signal;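 further: probe is a biotinylated anti-EGFR antibody binding compounds printed on slides; score combines fluorescence near 667 nm and signal to noise of each spot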

Pro-neuregulin-1, membrane-bound isoform (Homo sapiens), sequence (Q02297 whole entry, looked up, the tested form may be a part, canonical isoform): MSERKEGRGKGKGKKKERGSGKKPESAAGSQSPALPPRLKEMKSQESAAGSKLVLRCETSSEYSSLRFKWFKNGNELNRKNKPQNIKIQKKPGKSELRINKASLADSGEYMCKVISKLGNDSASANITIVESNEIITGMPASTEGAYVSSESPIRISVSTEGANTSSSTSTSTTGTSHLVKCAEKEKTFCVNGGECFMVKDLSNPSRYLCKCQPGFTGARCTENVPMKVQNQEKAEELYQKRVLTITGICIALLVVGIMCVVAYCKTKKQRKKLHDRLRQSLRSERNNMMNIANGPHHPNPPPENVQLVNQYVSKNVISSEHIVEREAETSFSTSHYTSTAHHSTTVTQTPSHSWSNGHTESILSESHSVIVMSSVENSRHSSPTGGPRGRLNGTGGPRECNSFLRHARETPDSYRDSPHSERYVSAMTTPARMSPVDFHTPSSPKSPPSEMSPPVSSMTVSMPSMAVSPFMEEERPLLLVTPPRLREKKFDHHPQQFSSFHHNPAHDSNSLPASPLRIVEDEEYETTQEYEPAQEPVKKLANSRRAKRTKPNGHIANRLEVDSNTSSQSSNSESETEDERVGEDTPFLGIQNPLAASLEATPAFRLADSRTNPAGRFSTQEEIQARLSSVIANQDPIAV
Neurogenic locus notch homolog protein 3 (Homo sapiens), sequence (Q9UM47 whole entry, looked up): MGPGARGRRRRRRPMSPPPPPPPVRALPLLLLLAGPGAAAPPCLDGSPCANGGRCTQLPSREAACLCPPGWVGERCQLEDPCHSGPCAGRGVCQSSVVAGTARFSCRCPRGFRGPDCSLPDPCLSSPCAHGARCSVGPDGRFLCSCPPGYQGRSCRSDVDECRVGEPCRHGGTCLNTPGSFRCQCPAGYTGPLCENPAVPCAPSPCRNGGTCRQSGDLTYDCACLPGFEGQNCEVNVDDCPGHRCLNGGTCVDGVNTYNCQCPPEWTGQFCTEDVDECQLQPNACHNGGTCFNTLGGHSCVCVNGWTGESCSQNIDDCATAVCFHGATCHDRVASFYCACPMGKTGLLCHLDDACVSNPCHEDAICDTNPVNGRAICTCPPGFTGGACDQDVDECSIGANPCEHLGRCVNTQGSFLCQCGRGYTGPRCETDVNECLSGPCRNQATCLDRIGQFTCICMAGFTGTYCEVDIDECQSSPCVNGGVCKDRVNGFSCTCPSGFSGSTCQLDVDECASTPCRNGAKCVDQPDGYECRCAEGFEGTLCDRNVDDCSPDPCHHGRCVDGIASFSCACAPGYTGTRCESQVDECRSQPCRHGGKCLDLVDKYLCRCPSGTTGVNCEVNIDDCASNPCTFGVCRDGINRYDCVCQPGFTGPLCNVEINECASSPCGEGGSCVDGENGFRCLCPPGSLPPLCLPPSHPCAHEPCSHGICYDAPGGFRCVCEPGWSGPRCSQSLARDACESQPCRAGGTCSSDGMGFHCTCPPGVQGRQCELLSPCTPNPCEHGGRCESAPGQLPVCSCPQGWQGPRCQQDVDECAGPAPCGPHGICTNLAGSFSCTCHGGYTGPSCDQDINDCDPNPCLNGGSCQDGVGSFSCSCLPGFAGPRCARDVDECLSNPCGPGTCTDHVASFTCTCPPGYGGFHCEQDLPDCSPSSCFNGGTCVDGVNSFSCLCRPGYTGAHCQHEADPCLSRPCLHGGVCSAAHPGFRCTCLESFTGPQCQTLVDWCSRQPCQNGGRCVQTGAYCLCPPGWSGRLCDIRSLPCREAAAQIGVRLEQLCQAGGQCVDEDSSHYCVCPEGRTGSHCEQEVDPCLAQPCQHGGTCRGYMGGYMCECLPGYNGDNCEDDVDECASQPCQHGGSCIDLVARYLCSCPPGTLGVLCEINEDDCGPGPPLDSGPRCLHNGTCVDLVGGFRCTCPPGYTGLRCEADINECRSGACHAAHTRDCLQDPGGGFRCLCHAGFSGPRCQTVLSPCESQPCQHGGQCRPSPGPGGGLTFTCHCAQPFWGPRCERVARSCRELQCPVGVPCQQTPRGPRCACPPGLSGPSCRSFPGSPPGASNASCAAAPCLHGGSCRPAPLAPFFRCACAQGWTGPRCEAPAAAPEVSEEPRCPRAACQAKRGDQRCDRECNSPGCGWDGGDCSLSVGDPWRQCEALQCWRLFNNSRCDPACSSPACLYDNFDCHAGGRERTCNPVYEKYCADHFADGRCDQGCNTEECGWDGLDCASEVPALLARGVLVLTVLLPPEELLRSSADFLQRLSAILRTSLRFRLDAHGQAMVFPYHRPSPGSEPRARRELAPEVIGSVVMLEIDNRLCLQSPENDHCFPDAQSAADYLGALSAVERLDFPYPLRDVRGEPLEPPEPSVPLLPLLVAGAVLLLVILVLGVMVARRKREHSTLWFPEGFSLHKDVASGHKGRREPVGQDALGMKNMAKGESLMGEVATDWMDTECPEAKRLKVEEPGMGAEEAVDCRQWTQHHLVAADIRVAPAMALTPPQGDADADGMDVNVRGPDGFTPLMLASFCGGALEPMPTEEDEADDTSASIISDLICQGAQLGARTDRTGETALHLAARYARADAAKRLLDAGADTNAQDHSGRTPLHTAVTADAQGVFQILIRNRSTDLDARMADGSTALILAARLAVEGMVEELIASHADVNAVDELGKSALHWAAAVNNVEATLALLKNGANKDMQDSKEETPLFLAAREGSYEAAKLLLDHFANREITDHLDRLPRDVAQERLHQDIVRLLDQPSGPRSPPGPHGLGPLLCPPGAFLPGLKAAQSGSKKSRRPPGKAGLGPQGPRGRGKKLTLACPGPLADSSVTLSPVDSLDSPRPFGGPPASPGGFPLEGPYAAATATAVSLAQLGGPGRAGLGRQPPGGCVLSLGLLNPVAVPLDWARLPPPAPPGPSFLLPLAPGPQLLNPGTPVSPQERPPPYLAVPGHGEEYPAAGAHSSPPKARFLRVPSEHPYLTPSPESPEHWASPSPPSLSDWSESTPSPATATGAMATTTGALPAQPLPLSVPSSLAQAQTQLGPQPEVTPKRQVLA
Torsin-1A-interacting protein 2 (Homo sapiens), sequence (Q8NFQ8 whole entry, looked up): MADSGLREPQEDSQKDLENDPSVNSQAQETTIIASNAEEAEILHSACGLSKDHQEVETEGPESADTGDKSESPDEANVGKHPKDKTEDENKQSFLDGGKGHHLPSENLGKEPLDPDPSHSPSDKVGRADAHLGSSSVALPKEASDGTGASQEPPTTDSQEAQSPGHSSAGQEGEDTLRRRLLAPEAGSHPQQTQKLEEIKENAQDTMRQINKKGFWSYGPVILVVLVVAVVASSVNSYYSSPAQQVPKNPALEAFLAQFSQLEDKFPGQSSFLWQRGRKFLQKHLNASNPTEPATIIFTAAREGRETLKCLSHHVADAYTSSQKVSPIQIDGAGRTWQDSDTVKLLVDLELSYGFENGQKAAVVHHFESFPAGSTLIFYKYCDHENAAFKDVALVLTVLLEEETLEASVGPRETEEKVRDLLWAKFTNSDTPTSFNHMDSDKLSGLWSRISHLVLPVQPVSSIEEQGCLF

COCCOC(=O)N1C(=O)[C@@]2(c3cc(C#Cc4ccc(OC)cc4)ccc31)[C@H](c1ccc(O)cc1)N1[C@H](c3ccccc3)[C@H](c3ccccc3)OC(=O)[C@H]1[C@@H]2C(=O)NC[C@H](O)c1ccccc1
composite z-score [1]: -0.273 | composite z-score [2]: 0.101 | composite z-score [3]: -0.155 | composite z-score [4]: 0.63 | composite z-score [5]: 1.29 | composite z-score [6]: 1.53 | composite z-score [7]: 1.34 | z-score [8]: 0.1 (inactive) | composite z-score [9]: 0.536 | composite z-score [10]: 0.192 | composite z-score [11]: 1.54 | z-score [12]: 1.5 (inactive) | z-score [13]: 0.217 (inactive) | z-score [14]: 2.82 (inactive) | composite z-score [15]: 2.16 | z-score [16]: 0.873 (inactive) | composite z-score [17]: -0.09 | composite z-score [18]: 1.48 | composite z-score [19]: 1.08 | composite z-score [20]: 0.0209

CCOC(=O)[C@H]1C/C=C/C[C@H](C(=O)OCC)C(=O)O[C@H]2[C@@H](OC)O[C@H](CO)[C@@H](OC(=O)Nc3cccc(F)c3)[C@@H]2OC1=O
composite z-score [1]: -0.621 | composite z-score [2]: -0.125 | composite z-score [3]: -0.0766 | composite z-score [4]: 0.39 | composite z-score [5]: 0.196 | composite z-score [6]: 1.21 | composite z-score [7]: 1.15 | z-score [8]: 0.15 (inactive) | composite z-score [9]: 0.0218 | composite z-score [10]: -0.444 | composite z-score [11]: 1.11 | z-score [12]: 1.52 (inactive) | z-score [13]: 0.268 (inactive) | z-score [14]: 22.2 (active) | composite z-score [15]: 2.94 | z-score [16]: -0.168 (inactive) | composite z-score [17]: -0.162 | composite z-score [18]: 0.719 | composite z-score [19]: 1.02 | composite z-score [20]: -0.2

CC(=O)n1cc(C(O)C2C=CC3C(=O)N(C)C(=O)C3N2Nc2ccccc2)c2ccccc21 (stereo not given)
composite z-score [1]: 0.508 | composite z-score [2]: 0.287 | composite z-score [3]: 0.0672 | composite z-score [4]: 0.974 | composite z-score [5]: 1.58 | composite z-score [6]: 1.78 | composite z-score [7]: 1.27 | z-score [8]: 0.376 (inactive) | composite z-score [9]: 0.951 | composite z-score [10]: -0.0196 | composite z-score [11]: 1.05 | z-score [12]: -0.0186 (inactive) | z-score [13]: 1.4 (inactive) | z-score [14]: 1.05 (inactive) | composite z-score [15]: 3.18 | z-score [16]: -0.77 (inactive) | composite z-score [17]: 0.347 | composite z-score [18]: 0.606 | composite z-score [19]: 1.12 | composite z-score [20]: -0.0644

CC(C)(C)OC(=O)CC[C@]1(C(=O)NCC(O)CO)COC(c2ccc(OCCCO)cc2)=N1 (stereo not given in full)
composite z-score [1]: 0.139 | composite z-score [2]: -0.382 | composite z-score [3]: -0.0551 | composite z-score [4]: -0.0211 | composite z-score [5]: 1.13 | composite z-score [6]: 1.97 | composite z-score [7]: 1.21 | z-score [8]: 0.555 (inactive) | composite z-score [9]: 1.24 | composite z-score [10]: -0.0645 | composite z-score [11]: 0.281 | z-score [12]: 0.65 (inactive) | z-score [13]: 1 (inactive) | z-score [14]: 0.977 (inactive) | composite z-score [15]: 3.71 | z-score [16]: -0.0576 (inactive) | composite z-score [17]: -0.12 | composite z-score [18]: -0.579 | composite z-score [19]: -0.0234 | composite z-score [20]: 0.0287

COC(=O)[C@@]1(Cc2ccc(OC)cc2)[C@H]2c3cc(C(=O)N4CCCC4)n(Cc4ccc(OC)c(OC)c4)c3C[C@H]2CN1C(=O)c1ccccc1
composite z-score [1]: 1.65 | composite z-score [2]: 0.188 | composite z-score [3]: 0.636 | composite z-score [4]: 0.199 | composite z-score [5]: 1.72 | composite z-score [6]: 2.16 | composite z-score [7]: 1.07 | z-score [8]: 2.25 (inactive) | composite z-score [9]: 1.74 | composite z-score [10]: 0.319 | composite z-score [11]: 0.929 | z-score [12]: -0.515 (inactive) | z-score [13]: 0.835 (inactive) | z-score [14]: 1.18 (inactive) | composite z-score [15]: 3.36 | z-score [16]: -0.148 (inactive) | composite z-score [17]: 1.2 | composite z-score [18]: 0.793 | composite z-score [19]: 1.11 | composite z-score [20]: 0.889

[N-]=[N+]=NCc1ccccc1C[C@@]1(C(=O)NCC(O)CO)N=C(c2ccc(OCCCO)cc2)O[C@@H]1c1ccccc1N=[N+]=[N-] (stereo not given in full)
composite z-score [1]: 0.516 | composite z-score [2]: -0.133 | composite z-score [3]: 0.0109 | composite z-score [4]: 0.451 | composite z-score [5]: 0.669 | composite z-score [6]: 1.78 | composite z-score [7]: 1 | z-score [8]: -0.755 (inactive) | composite z-score [9]: 1.66 | composite z-score [10]: 0.0139 | composite z-score [11]: 1.53 | z-score [12]: -1.01 (inactive) | z-score [13]: -0.348 (inactive) | z-score [14]: 1.99 (inactive) | composite z-score [15]: 3.53 | z-score [16]: 1.73 (inactive) | composite z-score [17]: 0.36 | composite z-score [18]: 0.633 | composite z-score [19]: 0.618 | composite z-score [20]: 0.118

O=C1NC(=O)C2C1C=CC(C(O)C(c1ccccc1)c1ccccc1)N2Nc1ccc(Cl)cc1Cl (stereo not given)
composite z-score [1]: 0.246 | composite z-score [2]: -0.471 | composite z-score [3]: 0.103 | composite z-score [4]: 0.501 | composite z-score [5]: 1.49 | composite z-score [6]: 0.782 | composite z-score [7]: 0.756 | z-score [8]: 1.04 (inactive) | composite z-score [9]: 1.44 | composite z-score [10]: 0.0373 | composite z-score [11]: 0.532 | z-score [12]: -0.111 (inactive) | z-score [13]: -0.767 (inactive) | z-score [14]: 1.5 (inactive) | composite z-score [15]: 2.86 | z-score [16]: -1.27 (inactive) | composite z-score [17]: 0.185 | composite z-score [18]: 0.561 | composite z-score [19]: 0.982 | composite z-score [20]: -0.0267

CCOC(=O)C[C@H]1[C@H](OC(=O)c2cc3ccccc3oc2=O)[C@@H](NC(=O)C2CCCCC2)c2cc(OCCCO)ccc2N1C(=O)c1ccccc1
composite z-score [1]: -0.565 | composite z-score [2]: 0.0071 | composite z-score [3]: -0.121 | composite z-score [4]: 0.642 | composite z-score [5]: 1.29 | composite z-score [6]: 0.0246 | composite z-score [7]: 0.863 | z-score [8]: 0.0161 (inactive) | composite z-score [9]: 0.564 | composite z-score [10]: -0.0618 | composite z-score [11]: 0.633 | z-score [12]: -0.415 (inactive) | z-score [13]: -0.894 (inactive) | z-score [14]: -0.0843 (inactive) | composite z-score [15]: 1.45 | z-score [16]: 2.03 (inactive) | composite z-score [17]: -0.0668 | composite z-score [18]: 0.844 | composite z-score [19]: 0.615 | composite z-score [20]: 0.25

O=C1O[C@H](c2ccccc2)[C@H](c2ccccc2)N2[C@H]1[C@@H](C(=O)N1CCN(c3ncccn3)CC1)[C@]1(C(=O)Nc3ccc(C#CC4=CCCCC4)cc31)[C@H]2c1ccc(O)cc1
composite z-score [1]: -0.001 | composite z-score [2]: 0.542 | composite z-score [3]: -0.0523 | composite z-score [4]: 0.768 | composite z-score [5]: 1.28 | composite z-score [6]: 1.11 | composite z-score [7]: 1.24 | z-score [8]: -0.63 (inactive) | composite z-score [9]: 0.502 | composite z-score [10]: -0.201 | composite z-score [11]: 1.54 | z-score [12]: 1.92 (inactive) | z-score [13]: 1.48 (inactive) | z-score [14]: 2.97 (inactive) | composite z-score [15]: 2.76 | z-score [16]: 0.454 (inactive) | composite z-score [17]: -0.0313 | composite z-score [18]: 0.555 | composite z-score [19]: 0.79 | composite z-score [20]: 0.0624

COCCOC(=O)N1C(=O)[C@@]2(c3cc(C#CCCO)ccc31)[C@H](C(=O)Nc1nc3ccccc3s1)[C@H]1C(=O)O[C@H](c3ccccc3)[C@H](c3ccccc3)N1[C@@H]2c1ccc(OCCO)cc1
composite z-score [1]: -0.221 | composite z-score [2]: 0.787 | composite z-score [3]: -0.0824 | composite z-score [4]: 0.871 | composite z-score [5]: 1.19 | composite z-score [6]: 0.991 | composite z-score [7]: 1.07 | z-score [8]: 1.2 (inactive) | composite z-score [9]: 0.464 | composite z-score [10]: 0.0176 | composite z-score [11]: 1.54 | z-score [12]: 1.58 (inactive) | z-score [13]: 1.09 (inactive) | z-score [14]: 2.02 (inactive) | composite z-score [15]: 1.89 | z-score [16]: 0.176 (inactive) | composite z-score [17]: 0.0444 | composite z-score [18]: 0.874 | composite z-score [19]: 1.1 | composite z-score [20]: 0.0848
